Bioassay records deposited in PubChem BioAssay by National Center for Advancing Translational Sciences (NCATS).
A selection: hits, their analogues and other compounds. The true share with any hit is near 12%.
Sfp inh: Sfp phosphopantetheinyl transferase inhibition; Q9F4F7; 3.5% of 310,000 active; Potency, µM, without a hit: largest response in the series, negative = inhibition, hits mostly inhibitors; Biochemical Sfp PPTase activity, qHTS;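 also: the enzyme is Sfp with the accession as filed and its product quenches rhodamine fluorescence; 0% = enzyme reaction without inhibitor and -100% = no enzyme wells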
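With Hepes-Na pH 7.6 buffer containing 10 mM MgCl2, Sfp (15 nM) modified BHQ-2-YbbR (12.5 uM) using rhodamine-CoA (5 uM). Two reads 30 minutes apart at 525/598 nm yielded each well's rate.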
BAZ2B inh: blocks human BAZ2B; Q9UIF8; AlphaScreen BAZ2B-H3K14Ac peptide displacement; Potency, µM (series often up to 114 µM), for inactives: at the top dose activity change, negative = inhibition, usual class: inhibitors; 4.4% of 360,000 active; also: % is scaled to controls: 0 for no effect and ±100 for the full control effect; nearly all actives have a fitted effect of over 60% in size
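AlphaScreen displacement: compounds (up to 110uM) incubated 30 min at room temperature with a preformed 50 nM BAZ2B/50 nM biotinylated H3K14Ac peptide complex in PBS pH 7.4 with Tween-20. Donor and acceptor beads at 10 ug/mL final added, 20 min light-protected before reading.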
PLK1 PBD block: blocks phosphopeptide binding to human PLK1 polo-box domain; Plk1 PBD binding of FITC phosphopeptide, fluorescence polarization; Potency, µM, inactives show max response, negative = inhibition, usual class: inhibitors; P53350; 2.8% of 360,000 active; also: series mostly up to about 57 µM; % is scaled to controls: 0 for no effect and ±100 for the full control effect; nearly all actives have a fitted effect of over 65% in size
HP1b binding inh: blocks HP1-beta chromodomain binding to methylated histone tails; Potency, µM (highest dose often 114 µM), for inactives: at the top dose activity change, negative = inhibition, hits mostly inhibitors; 0.56% of 390,000 active; P83916; AlphaScreen HP1-beta / biotin-H3K9me3 peptide binding; also: nearly all actives have a fitted effect of over 70% in size
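Compound inhibition of the preformed complex between 50 nM HP1-beta and 50 nM biotinylated H3K9me3 peptide was read by AlphaScreen. Buffer was PBS pH 7.4 with 0.01% Tween-20. Incubations ran 30 min at room temperature, with 10 ug/mL donor/acceptor beads.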
G9a block: G9a (human) methyltransferase inhibition; Q96KQ7; G9a H3K9 monomethylation, AlphaScreen, 2 h; Potency, µM (titrated, usually from 102 µM), without a hit: at the top dose activity, negative = inhibition, most hits filed as inhibitors; 8.8% of 350,000 active; also: % is scaled to controls: 0 for no effect and ±100 for the full control effect; nearly all actives have a fitted effect of over 75% in size
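G9a (20 nM) preincubated 15 min RT with compounds, then 500 nM biotinylated H3K9 peptide and 20 uM SAM added; 2 h RT reaction. Monomethyl-H3K9 product detected by AlphaScreen with anti-H3K9me1 antibody, streptavidin donor and anti-rabbit IgG acceptor beads.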
JMJD2A Tudor inh: inhibitors of human JMJD2A Tudor domain; AID 504339; AlphaScreen JMJD2A-Tudor / H3K4me3 peptide binding; Potency, µM (top dose mostly 114 µM), without a hit: at the top dose activity change, negative = inhibition, hits mostly inhibitors; 4.4% of 390,000 active; also: % is scaled to controls: 0 for no effect and ±100 for the full control effect; nearly all actives have a fitted effect of over 50% in size
Target sequence (O75164 whole entry, looked up, the tested form may be a part): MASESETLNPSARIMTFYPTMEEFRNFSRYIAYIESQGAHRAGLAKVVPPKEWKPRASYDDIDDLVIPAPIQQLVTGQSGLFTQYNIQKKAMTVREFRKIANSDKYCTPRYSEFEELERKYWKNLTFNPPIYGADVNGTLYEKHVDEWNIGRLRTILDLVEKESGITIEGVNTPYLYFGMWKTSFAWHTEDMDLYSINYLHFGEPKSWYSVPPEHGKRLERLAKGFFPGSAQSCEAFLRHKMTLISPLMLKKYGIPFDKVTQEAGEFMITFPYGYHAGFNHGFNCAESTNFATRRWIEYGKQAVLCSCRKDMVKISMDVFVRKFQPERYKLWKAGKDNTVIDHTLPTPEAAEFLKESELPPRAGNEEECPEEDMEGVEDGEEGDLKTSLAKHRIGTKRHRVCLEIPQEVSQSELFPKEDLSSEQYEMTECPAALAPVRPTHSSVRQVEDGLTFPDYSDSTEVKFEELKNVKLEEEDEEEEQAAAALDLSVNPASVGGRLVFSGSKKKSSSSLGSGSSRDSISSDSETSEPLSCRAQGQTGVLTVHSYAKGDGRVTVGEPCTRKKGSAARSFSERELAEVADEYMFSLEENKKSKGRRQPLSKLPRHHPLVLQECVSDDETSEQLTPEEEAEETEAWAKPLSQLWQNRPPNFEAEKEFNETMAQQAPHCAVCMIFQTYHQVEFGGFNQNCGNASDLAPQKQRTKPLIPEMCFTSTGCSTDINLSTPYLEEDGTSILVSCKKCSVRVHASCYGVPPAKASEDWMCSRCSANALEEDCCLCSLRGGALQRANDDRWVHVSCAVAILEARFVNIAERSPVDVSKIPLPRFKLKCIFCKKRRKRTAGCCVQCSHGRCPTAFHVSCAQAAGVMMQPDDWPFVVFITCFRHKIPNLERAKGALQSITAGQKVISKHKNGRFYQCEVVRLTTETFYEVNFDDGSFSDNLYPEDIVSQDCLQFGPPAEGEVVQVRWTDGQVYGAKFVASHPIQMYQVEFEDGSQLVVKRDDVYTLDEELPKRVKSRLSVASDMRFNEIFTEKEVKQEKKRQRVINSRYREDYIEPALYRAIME
* hit, by the source's call; ? = inconclusive; nt = no result given; [ ] = dose if it differs, or a comment. Calls follow the shape of the dose curve; as a rule, active = well fitted curve in the direction sought with a large enough effect; inconclusive = small, poorly fitted or top-dose-only effect, or another doubt; inactive = no such curve, though single readings can be large; an effect the other way counts as inactive or inconclusive. Potency is read from the fitted curve at half-maximal effect.

SMILES	Sfp inh	BAZ2B inh	PLK1 PBD block	HP1b binding inh	G9a block	JMJD2A Tudor inh
CCC(=O)N1c2ccccc2CC1C(=O)NCCCN1CCN(c2ccccc2)CC1 (configuration not stated)	nt	?	nt	4%	6%[59 µM]	-28%
CCN1CCN(C(=O)C2CCN(Cc3cc(Cl)ccc3O)CC2)CC1	-12%	?	-1%	?	10µM*	10µM*
COc1ccccc1CNC(=O)c1cn(C)c(=O)c2cc(OC)c(OC)cc12	-4%	-12%	19µM*	2%	-7%	13µM*
COc1cc(NC(=O)C(C)Oc2ccccc2)ccc1NC(=O)COc1ccccc1 (configuration not stated)	16%	-16%	1%	-7%	-10%	-20%
Cc1ccc2c(c1)c1c(n2CC(O)CNC(C)(C)C)CCCC1 (configuration not stated)	12%	45µM*	-6%	-12%	50µM*	45µM*
O=C(Nc1nc(-c2ccccc2)cs1)c1cccc([N+](=O)[O-])c1	0%	40µM*	-9%	-26%	32µM*	?
C=CCOc1ccccc1CNc1ccc2c(c1)OCCO2	-20%	71µM*	?	?	8.9µM*	50µM*
CC(C)CC1NC(=O)N(CC(=O)Nc2ccc(OCc3ccccc3)cc2)C1=O (configuration not stated)	nt	-2%	-2%	13%	?	-1%
C=C(C)C(=O)Nc1cccc(C2=NOC3(C2)C[C@@H](C(N)=O)N(C(=O)CC(c2ccccc2)c2ccccc2)C3)c1 (some centres not stated)	1%	13µM*	?	20µM*	?	20µM*
CCCCN=Cc1sc2ccc(OCC)cc2c1O	1%	79µM*	27µM*	?	?	28µM*
CC(=O)Nc1ccc(NC(=O)c2cc([N+](=O)[O-])cc([N+](=O)[O-])c2)cc1	-8%	?	-6%	27%	50µM*	-29%
CCOCCn1c(SCc2ccccc2)nc2c1c(=O)[nH]c(=O)n2C	-7%	-3%	-11%	30%	9%[12.7 µM]	-14%
Cc1c(NC(=O)C(CC(=O)O)NCc2ccco2)c(=O)n(-c2ccccc2)n1C (configuration not stated)	-11%	50µM*	-1%	-7%	?	5µM*
CCCn1c2ccccc2c2nnc(SCc3[nH]c(=O)[nH]c3C(=O)CCCCC(=O)OCC)nc21	25µM*	-21%	-10%	34%	?	-20%
Cc1c(CC(=O)N2CCCCC2)c(=O)oc2c(C)c3occ(C(C)(C)C)c3cc12	nt	3%	nt	32%	1%[59 µM]	-17%
COc1ccc(C=O)cc1COc1ccc(NC(C)=O)cc1	nt	nt	nt	nt	nt	-23%
COc1nc(-c2ccccc2)c2cc(C)ccc2n1	8%	11%	21µM*	4%	nt	?
N#Cc1cccc(NC(=O)N2CCCC3(CCN(C(=O)c4cnccn4)CC3)C2)c1	8%	nt	nt	nt	-3%[12.7 µM]	nt
CN1C(=S)SC(C)(NO)C1(C)C (configuration not stated)	56µM*	?	?	?	?	22µM*
CCOc1ccc(S(=O)(=O)N/N=C2/CC(c3ccccc3)Oc3ccccc32)cc1 (configuration not stated)	14%	-29%	-12%	26%	7.9µM*	-32%
CC(CC(=O)NCCc1ccc(Cl)cc1)S(=O)(=O)c1ccc2c(c1)NC(=O)CO2 (configuration not stated)	1%	-1%	-21%	51%	nt	-29%
O=C1C2CCCCN2C(=O)N1CCCN1CCN(c2ccc(F)cc2)CC1 (configuration not stated)	-1%	-3%	-13%	33%	12%[0.501 µM]	?
COc1ccc(C2=NN(C(=O)CN3CCCCC3)C(c3ccc(C)cc3)C2)cc1 (configuration not stated)	22%	-22%	-7%	5%	26%[12.7 µM]	-35%
CCN1C[C@@H]2[C@@H]3C(=O)N(Cc4ccccc4)C(=O)[C@@H]3[C@](Cc3ccccc3)(C1=O)N2C(=O)c1ccc(Cl)cc1	nt	nt	-5%	50%	nt	-24%
O=C(CCCN1C(=O)c2ccccc2C1=O)Nc1nncs1	27%	-5%	-2%	21%	1%	-3%
SMILES	Sfp inh	BAZ2B inh	PLK1 PBD block	HP1b binding inh	G9a block	JMJD2A Tudor inh
Cc1nnsc1NC(=O)OCC(C)(C)C	5%	5%	0%	17%	50µM*	-9%
CCOc1ccc(-c2cn3c(n2)sc2cc(C(=O)NCCCN(CC)CC)ccc23)cc1	nt	2%	nt	29%	-3%[59 µM]	7%
CC1(C)OC2CC3C4CC(F)C5=CC(=O)C=CC5(C)C4(F)C(O)CC3(C)C2(C(=O)CO)O1 (configuration not stated)	8%	10%	2%	64%	-5%[2.33 µM]	-11%
Cc1cc(C)nc(SCc2n[nH]c(=S)n2C)n1	-10%	12%	-6%	26%	7.1µM*	40µM*
CCOc1cc(/C=N/NC(=O)c2cccnc2)ccc1O	20%	-1%	7%	27%	6%	-10%
CCOC(=O)C1CCCN(CC(O)COCc2ccc3c(c2)OCO3)C1 (configuration not stated)	-12%	56µM*	-12%	?	11µM*	1µM*
Cc1cc(O)ccc1Nc1nc(-c2cccnc2)cs1	3%	?	-2%	3%	nt	-18%
O=S(=O)(c1ccccc1)N1CCN(c2nc(C3CC3)nc3ccccc23)CC1	nt	nt	nt	nt	nt	-21%
O=c1ccc(-c2ccccc2)nn1Cc1c(F)cccc1Cl	nt	12%	nt	58%	5%[59 µM]	10%
CCOc1ccc(CNC(=O)CCC(=O)N2CC3CCCN3c3ccccc32)cc1 (configuration not stated)	nt	50µM*	nt	?	26%[59 µM]	?
CC1CCN(C(=O)CSc2c3c(nc4ccc(Cl)cc24)CCCC3)CC1	nt	nt	nt	27%	11%[59 µM]	-16%
CCOc1ccccc1CNC(=O)c1nc(-c2ccc(Cl)cc2)n2c1CCCCC2	nt	10µM*	nt	-15%	10µM*	?
Cc1nn(CCc2nc(-c3ccco3)cs2)c2[nH]c(=O)cc(C(F)(F)F)c12	?	?	11µM*	?	?	79µM*
CCc1nn(CC(=O)NCC(C)c2ccccc2)c(=O)c2cc3c(OC)cccc3n12 (configuration not stated)	nt	-5%	nt	14%	14%[59 µM]	2%
COC(=O)c1ccc(N(C(=O)CNC(=O)c2ccco2)C(C(=O)NC2CCCC2)c2ccco2)cc1 (configuration not stated)	4%	0%	27µM*	-18%	-11%[59 µM]	-11%[11.4 µM]
Cc1ccnc(Nc2nc3ccccc3o2)n1	71µM*	5%	0%	27%	?	-25%
O=C(CNCCCO)Nc1cc(C(F)(F)F)cc(NC(=O)CNCCCO)c1Cl	5%	10%	-5%	34%	11µM*	-12%
COc1cc(NC(=O)c2cccs2)c(C(=O)OCC(=O)NCc2ccco2)cc1OC	?	-7%	-20%	15%	-45%[12.7 µM]	-22%
O=C(O)CCc1ccc(-c2ccccc2)n1CC(=O)Nc1cccc(C(F)(F)F)c1	4%	?	-7%	12%	45µM*	-30%
O=C(NNc1ccc([N+](=O)[O-])cc1)c1ccccc1F	-8%	-38%	-11%	13%	35µM*	-26%
CCN1c2ccccc2-c2nc(SCC(=O)NCc3ccc(C)cc3)ncc2S1(=O)=O	nt	0%	nt	18%	7%[59 µM]	-2%
